Bioassay records: PubChem BioAssay, National Center for Advancing Translational Sciences (NCATS)
In the library only some 19% were active in any assay of this set; here they are far more common.
ELG1 repair inh – qHTS screen for small molecules that inhibit ELG1-dependent DNA repair in human embryonic kidney (HEK293T) cells expressing luciferase-tagged ELG1; HEK293T ELG1-luciferase reporter, luminescence, 16 h; DNA damage induced by 5-fluorouridine; Potency, µM (highest dose often 46.1 µM), inactives show at the top dose activity change, negative = inhibition, usual class: inhibitors; 330,000 compounds, 2.3% hits; AID 504467, 2011; note: potency is the fitted concentration of half-maximal effect; nearly all actives have a fitted effect of over 55% in size
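Reporter activity after DNA damage by 5-fluorouridine is monitored. Compound-treated cells incubate 16 hr at 37 °C, then ONE-Glo is added for 30 min before luminescence reading.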
IL1B secr inh – qHTS for Inhibitors of Inflammasome Signaling: IL-1-beta AlphaLISA Primary Screen; THP-1 LPS/ATP IL-1B secretion, AlphaLISA, 16 h; stronger effect = lower value; activity change, % at 57.5 µM; 360,000 compounds, 4.7% hits; AID 743279, 2014; in the data active = activity change below about -50%; inconclusive = mostly about -30% to -49%
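THP-1 cells pretreated 1 hr with compounds (up to 57.5 uM final), then stimulated with LPS (250 ng/mL final) plus ATP (1.25 mM final); secreted IL-1B measured by AlphaLISA after 16 hr, decreased signal indicating inhibition.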
HT1080NT lethal – qHTS for induction of synthetic lethality in tumor cells producing 2HG: qHTS for the HT-1080-NT fibrosarcoma cell line. Potency, µM (doses to about 46.1 µM), for inactives: top-dose activity, negative = less viability, actives largely listed as cytotoxic. HT-1080-NT fibrosarcoma viability, CellTiter-Glo ATP luminescence, 48 h. 360,000 compounds, 1.6% hits;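 note: NT is the 2HG producing partner of a matched IDH1 knockdown line; potency is the fitted concentration of half-maximal effect; 0% = DMSO-treated cells and -100% = media-only wells without cells; nearly all actives have a fitted effect of over 55% in size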
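750 cells/well, RPMI + 5% FBS; 2 h settle, compound pin-transfer, 48 h at 37 degrees C. CellTiter-Glo 10 min RT, luminescence. Normalized to DMSO and media-only wells.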
TDP1 cell CPT – qHTS for Inhibitors of human tyrosyl-DNA phosphodiesterase 1 (TDP1): qHTS in cells in presence of CPT; chicken DT40 Tdp1-/-;hTDP1 cells + 20 nM CPT, ATP luminescence, 48 h; Potency, µM (highest dose often 46.2 µM), for the others: at the top dose activity change, negative = growth inhibition, hits mostly inhibitors; 420,000 compounds, 12% hits; note: potency is the fitted concentration of half-maximal effect; nearly all actives have a fitted effect of over 55% in size
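Cell growth measured by CellTiter-Glo luminescence after a minimum 48 h, 37 C compound exposure with 20 nM CPT in Tdp1-knockout DT40 cells stably expressing hTDP1, seeded 400/well; qHTS titration format.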
DT40 TDP1 no CPT – qHTS for Inhibitors of human tyrosyl-DNA phosphodiesterase 1 (TDP1): qHTS in cells in absence of CPT | DT40 Tdp1-/- hTDP1 cells, no CPT, ATP luminescence, 48 h | Potency, µM (doses to about 46.2 µM), without a hit: at the top dose activity change, negative = growth inhibition, hits mostly inhibitors | 420,000 compounds, 15% hits | AID 686978, 2013; note: potency is the fitted concentration of half-maximal effect; nearly all actives have a fitted effect of over 55% in size
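Chicken DT40 Tdp1-/- cells stably complemented with human TDP1 were seeded at 400 cells/well with DMSO in place of 20 nM camptothecin. After compound pinning, cells grew at least 48 hr at 37 °C; viability read by CellTiter-Glo luminescence.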
HT1080 IDH1KD tx – qHTS for induction of synthetic lethality in tumor cells producing 2HG: qHTS for the HT-1080-IDH1KD cell line; AID 686971, 2013; Potency, µM (highest dose often 46.1 µM), for the others: at the highest dose activity, negative = toxicity, actives largely listed as cytotoxic; 360,000 compounds, 2% hits; HT-1080 IDH1 knockdown viability, ATP luminescence, 48 h;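 note: potency is the fitted concentration of half-maximal effect; 0% = DMSO wells and -100% = cell-free medium wells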
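Using the IDH1-knockdown HT-1080 line run in the same batch and compound series as the NT line, viability after 48 h at 37 °C was determined by CellTiter-Glo luminescence and expressed as % activity.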
The depositor's hits bear a star; [ ] = remark or other dose. Unless noted, calls come from the whole dose curve; as a rule, active = well fitted curve in the direction sought with a large enough effect; inconclusive = small, poorly fitted or top-dose-only effect, or another doubt; inactive = no such curve, though single readings can be large; an effect the other way counts as inactive or inconclusive. Unless noted, % is set by controls: 0 for no effect and ±100 for the full control effect.

For CCOc1ccc(CN(C(=O)c2ccccn2)c2ccc(OC)c(Cl)c2)cc1 the results were ELG1 repair inh inconclusive, IL1B secr inh 11, HT1080NT lethal inconclusive, TDP1 cell CPT inconclusive, DT40 TDP1 no CPT inconclusive and HT1080 IDH1KD tx inconclusive.
`Cc1ccc(Nc2c(-c3ccccn3)nc3ccc(C)cn23)cc1` gave ELG1 repair inh inconclusive, IL1B secr inh 0, HT1080NT lethal inconclusive, TDP1 cell CPT 3.3µM*, DT40 TDP1 no CPT 7.3µM* and HT1080 IDH1KD tx inconclusive.
COc1cccc(-c2onc3ccc(C(=O)/C=C/N(C)C)cc23)c1 was read as ELG1 repair inh inconclusive, IL1B secr inh -66*, HT1080NT lethal -19%, TDP1 cell CPT inconclusive, DT40 TDP1 no CPT 16µM* and HT1080 IDH1KD tx -3%.
`COc1ccc(S(=O)(=O)N2C[C@H]3CON(C)[C@H]3C[C@H]2c2ccc(-c3cc4ccccc4o3)cc2)cc1` gave IL1B secr inh -12, HT1080NT lethal inconclusive, TDP1 cell CPT inconclusive, DT40 TDP1 no CPT inconclusive and HT1080 IDH1KD tx -29%.
Cc1ccc2c(c1)c1c(c(=O)n(Cc3ccccc3)c(=O)n1Cc1cccc(C(F)(F)F)c1)n2C was read as TDP1 cell CPT inconclusive and DT40 TDP1 no CPT -28%.
Screening COCCCNCCCCOc1cccc(Br)c1 returned ELG1 repair inh -5%, IL1B secr inh -21, HT1080NT lethal -3%, TDP1 cell CPT inconclusive, DT40 TDP1 no CPT inconclusive and HT1080 IDH1KD tx 3%.
`C/C(=N\NC(=O)c1nnn(-c2nonc2N)c1CN1CCCCC1)c1ccccc1O` gave ELG1 repair inh 18µM*, IL1B secr inh 95, HT1080NT lethal inconclusive, TDP1 cell CPT 10µM*, DT40 TDP1 no CPT 13µM* and HT1080 IDH1KD tx inconclusive.
For Cc1cc(C)nc(NC(=S)Nc2cccc(Cl)c2Cl)c1 the results were ELG1 repair inh -16%, IL1B secr inh 0, HT1080NT lethal 23%, TDP1 cell CPT -16%, DT40 TDP1 no CPT -23% and HT1080 IDH1KD tx 22%.
For CCCS(=O)(=O)NCc1c(C)ncc2c1CCN(C(=O)/C=C/c1ccccc1)C2 the results were TDP1 cell CPT -9%[9.04 µM] and DT40 TDP1 no CPT -1%.
For COc1cc(NC(=O)c2csc(-c3ccncc3)n2)cc(C(=O)Nc2cccc(C(F)(F)F)c2)c1 the results were ELG1 repair inh 5.2µM*, IL1B secr inh -15, HT1080NT lethal -20%, TDP1 cell CPT 8.2µM*, DT40 TDP1 no CPT 4.6µM* and HT1080 IDH1KD tx -27%.
Screening CCCCN(C)CCNC(=O)c1cc2c(=O)[nH]c3ccccc3c2n1C returned ELG1 repair inh 18%, IL1B secr inh -16, HT1080NT lethal -15%, TDP1 cell CPT 5%, DT40 TDP1 no CPT -28% and HT1080 IDH1KD tx -10%.
`COc1cccc(NC(=O)CN(C)C(=O)c2cccc(S(=O)(=O)N3CCN(c4ccc(F)cc4)CC3)c2)c1` gave ELG1 repair inh inconclusive, IL1B secr inh 10, HT1080NT lethal -16%, TDP1 cell CPT 16µM*, DT40 TDP1 no CPT 16µM* and HT1080 IDH1KD tx -10%.
